From PubChem BioAssay (NCI)
The panel holds about 83,000 compounds, 20% with a hit somewhere; the sample as a whole holds those more often.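 Negative percent growth values reflect cell death: -40 means 40% of the cells present at the start died, and -100 means all died.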 Active and inactive are the calls of the source. How the source made its calls: active means growth percent below 10; inactive means the rest.

Key:
Experiment in all cases: NCI-60 one-dose screen, 48 h (100 = growth as untreated, 0 = no growth, -100 = all killed)
Settings in all cases: 10 µM unless noted
HCT-15 colon = system: HCT-15 colon
HT29 colon = system: HT29 colon
SNB-75 CNS = system: SNB-75 CNS
SNB-19 CNS = system: SNB-19 CNS
U251 CNS = system: U251 CNS
PC-3 prostate = system: PC-3 prostate
UACC-62 melanoma = system: UACC-62 melanoma
LOX IMVI melanoma = system: LOX IMVI melanoma
SK-MEL-28 melanoma = system: SK-MEL-28 melanoma
SK-MEL-5 melanoma = system: SK-MEL-5 melanoma

Measured: growth

COc1ccc(/C=C/C(=O)/C=C/c2cc3ccccc3[nH]c2=O)cc1
inactive: HCT-15 colon 75.3% | SNB-75 CNS 61.6% | SNB-19 CNS 79.6% | U251 CNS 13.7% | PC-3 prostate 52.4% | UACC-62 melanoma 53.5% | SK-MEL-28 melanoma 79.6%
active: HT29 colon 3.66% | LOX IMVI melanoma -21%

COc1ccc(C(O)(c2ccccc2)C(C(=O)O)c2ccccc2)cc1 (stereo not drawn)
inactive: HCT-15 colon 107% | HT29 colon 91.3% | SNB-75 CNS 94.6% | SNB-19 CNS 96.9% | U251 CNS 116% | PC-3 prostate 85.8% | UACC-62 melanoma 93.6% | LOX IMVI melanoma 96.7% | SK-MEL-28 melanoma 112%

COc1ccc(/C=C2\SC(=O)N(Cc3cc(=O)oc4ccc(OC)cc34)C2=O)cc1
inactive: HCT-15 colon 89.9% | HT29 colon 95.8% | SNB-75 CNS 74.3% | SNB-19 CNS 87% | U251 CNS 98.9% | PC-3 prostate 93.1% | SK-MEL-5 melanoma 87.4% | UACC-62 melanoma 66.3% | SK-MEL-28 melanoma 95.1%

O=C(CCCC(=O)Nc1ccc(Cn2nnc3cc(Cl)c(Cl)cc32)cc1)Nc1ccc(CN2N=NC3C=C(Cl)C(Cl)=CC32)cc1 (stereo not drawn)
inactive: HCT-15 colon 97.3% | HT29 colon 86.5% | SNB-75 CNS 70.3% | SNB-19 CNS 86.2% | U251 CNS 84.2% | PC-3 prostate 60.2% | UACC-62 melanoma 62.3% | LOX IMVI melanoma 78.8% | SK-MEL-28 melanoma 103%

CCCCCCC(=O)C(C)C
inactive: HCT-15 colon 102% | HT29 colon 109% | SNB-75 CNS 95.1% | SNB-19 CNS 107% | U251 CNS 98.6% | PC-3 prostate 100% | SK-MEL-5 melanoma 101% | UACC-62 melanoma 107% | SK-MEL-28 melanoma 113%

Oc1ccccc1\C=N/N=C/C=C/c1ccccc1
inactive: HCT-15 colon 103% | HT29 colon 92.3% | SNB-75 CNS 88.4% | SNB-19 CNS 93.9% | U251 CNS 99.5% | PC-3 prostate 89.7% | UACC-62 melanoma 93.2% | LOX IMVI melanoma 91.1% | SK-MEL-28 melanoma 111%

N/C(=N\O)c1ccncc1
inactive: HCT-15 colon 100% | HT29 colon 101% | SNB-75 CNS 86.7% | SNB-19 CNS 104% | U251 CNS 106% | PC-3 prostate 102% | UACC-62 melanoma 98.1% | LOX IMVI melanoma 96.2% | SK-MEL-28 melanoma 109%

O=C(/C=C/c1ccc(Br)cc1)c1ccccc1
inactive: HCT-15 colon 72.5% | HT29 colon 69.8% | SNB-75 CNS 101% | SNB-19 CNS 86.9% | U251 CNS 69% | PC-3 prostate 82% | UACC-62 melanoma 92.2% | LOX IMVI melanoma 59.6%

COc1ccccc1Cn1cc2c(c1)-c1oncc1CC2
inactive: HCT-15 colon 15.7% | SNB-75 CNS 13.7% | SNB-19 CNS 38.3% | U251 CNS 28.4% | PC-3 prostate 25.4% | UACC-62 melanoma 54.6% | LOX IMVI melanoma 37.5% | SK-MEL-28 melanoma 55.3%
active: HT29 colon 9.87%

Oc1ccc2ccccc2c1/C=N\Nc1ccccn1
active: SNB-75 CNS -7.53% | UACC-62 melanoma 0.907%
inactive: HCT-15 colon 28.7% | HT29 colon 111% | SNB-19 CNS 27.8% | U251 CNS 21.3% | PC-3 prostate 45.1% | SK-MEL-5 melanoma 13.3% | SK-MEL-28 melanoma 38.9%

O=C1OC(c2ccc(-c3ccccc3)cc2)=C/C1=C/c1c2ccccc2cc2ccccc12
inactive: HCT-15 colon 74.8% | HT29 colon 103% | SNB-75 CNS 78.7% | SNB-19 CNS 94.1% | U251 CNS 98% | PC-3 prostate 98.5% | SK-MEL-5 melanoma 104% | UACC-62 melanoma 99.3% | SK-MEL-28 melanoma 87.7%

CCOc1ccc(/C=N/NC(=O)c2cccc3ccccc23)cc1OCC
inactive: HCT-15 colon 97.2% | HT29 colon 103% | SNB-75 CNS 106% | SNB-19 CNS 110% | U251 CNS 100% | PC-3 prostate 90.1% | SK-MEL-5 melanoma 92.1% | UACC-62 melanoma 93.4% | SK-MEL-28 melanoma 103%

O=C1/C(=N\c2cc(=O)[nH]n2S(=O)(=O)c2ccccc2)Nc2ccccc21
inactive: HCT-15 colon 100% | HT29 colon 109% | SNB-75 CNS 81.2% | SNB-19 CNS 99.8% | U251 CNS 105% | PC-3 prostate 87% | SK-MEL-5 melanoma 98.6% | UACC-62 melanoma 97.6% | SK-MEL-28 melanoma 116%

CCCCCCCCCCCCOC(=O)/C=C\C(=O)NC(N)=O
inactive: HCT-15 colon 57.9% | HT29 colon 88.6% | SNB-75 CNS 81.5% | SNB-19 CNS 91.6% | U251 CNS 74% | PC-3 prostate 71.6% | SK-MEL-5 melanoma 99.6% | UACC-62 melanoma 82% | SK-MEL-28 melanoma 99.2%

O=C(O)/C(Br)=C/c1c[nH]c2ccc(Br)cc12
inactive: HCT-15 colon 114% | HT29 colon 106% | SNB-75 CNS 105% | SNB-19 CNS 126% | U251 CNS 105% | PC-3 prostate 123% | SK-MEL-5 melanoma 107% | UACC-62 melanoma 104% | SK-MEL-28 melanoma 63.7%

CCCCCCCCCCCC(=O)OC(C)C(=O)Nc1ccccc1 (stereo not drawn)
inactive: HCT-15 colon 97% | HT29 colon 99.7% | SNB-75 CNS 71.9% | SNB-19 CNS 95.1% | U251 CNS 97.7% | PC-3 prostate 90.3% | SK-MEL-5 melanoma 118% | UACC-62 melanoma 100% | SK-MEL-28 melanoma 108%

CCC(C)CC(N)O (stereo not drawn)
inactive: HCT-15 colon 103% | HT29 colon 111% | SNB-75 CNS 106% | SNB-19 CNS 106% | U251 CNS 106% | PC-3 prostate 111% | SK-MEL-5 melanoma 99.9% | UACC-62 melanoma 104% | SK-MEL-28 melanoma 102%

O=C(NCCCl)Nc1nccnc1OCc1ccc(F)cc1
inactive: HCT-15 colon 104% | HT29 colon 102% | SNB-75 CNS 90.3% | SNB-19 CNS 94.9% | U251 CNS 101% | PC-3 prostate 96.5% | SK-MEL-5 melanoma 107% | UACC-62 melanoma 93.7% | SK-MEL-28 melanoma 109%

CC(=O)CCS(=O)c1ccccc1 (stereo not drawn)
inactive: HCT-15 colon 110% | HT29 colon 97.8% | SNB-75 CNS 96% | SNB-19 CNS 98.2% | U251 CNS 97.2% | PC-3 prostate 94.6% | SK-MEL-5 melanoma 102% | UACC-62 melanoma 99.6% | SK-MEL-28 melanoma 109%

O=C1C(Cl)=C(SC2=NCCN2)C(=O)c2ccccc21
inactive: HCT-15 colon 83.3% | HT29 colon 102% | SNB-75 CNS 153% | SNB-19 CNS 92.3% | U251 CNS 63.9% | PC-3 prostate 64.5% | UACC-62 melanoma 74.3% | SK-MEL-28 melanoma 78.9%
active: SK-MEL-5 melanoma -29.6%

CCC(CCCN1C(=O)c2ccccc2C1=O)Nc1cc(OC)cc2cccnc12 (stereo not drawn)
inactive: HCT-15 colon 92.4% | HT29 colon 105% | SNB-75 CNS 93% | SNB-19 CNS 106% | U251 CNS 101% | PC-3 prostate 86.9% | SK-MEL-5 melanoma 89.9% | UACC-62 melanoma 82.6% | SK-MEL-28 melanoma 111%

CC(=O)Nc1nc(C)c(C(=O)N/N=C/N2CCOCC2)s1
inactive: HCT-15 colon 105% | HT29 colon 107% | SNB-75 CNS 101% | SNB-19 CNS 104% | U251 CNS 101% | SK-MEL-5 melanoma 112% | UACC-62 melanoma 98.4% | LOX IMVI melanoma 106% | SK-MEL-28 melanoma 111%

Cc1ccnc2c(NC(C)CCCN)cc(O)c(O)c12 (stereo not drawn)
inactive: HCT-15 colon 121% | HT29 colon 60% | SNB-75 CNS 105% | SNB-19 CNS 102% | U251 CNS 83.1% | SK-MEL-5 melanoma 95.9% | UACC-62 melanoma 105% | LOX IMVI melanoma 60.7% | SK-MEL-28 melanoma 115%

CC[N+](C)(C)N
inactive: HCT-15 colon 103% | HT29 colon 102% | SNB-75 CNS 80.5% | SNB-19 CNS 95.5% | U251 CNS 101% | PC-3 prostate 100% | UACC-62 melanoma 105% | LOX IMVI melanoma 90.9% | SK-MEL-28 melanoma 94.9%

NNC(=O)CNc1ccc2ccccc2c1
inactive: HCT-15 colon 110% | HT29 colon 106% | SNB-75 CNS 104% | SNB-19 CNS 109% | U251 CNS 101% | PC-3 prostate 98% | UACC-62 melanoma 98.8% | LOX IMVI melanoma 96% | SK-MEL-28 melanoma 125%

O=C(/C=C/c1cccc(O)c1)c1cccc(-n2cc(-c3ccc(Cl)cc3)[nH]c2=O)c1
active: HCT-15 colon -22.9% | HT29 colon -10.1% | SNB-75 CNS 0.636% | SNB-19 CNS -10.6% | U251 CNS -87.9% | SK-MEL-5 melanoma -0.458% | UACC-62 melanoma 5.09% | LOX IMVI melanoma -92.1% | SK-MEL-28 melanoma -86.4%

CC(=O)c1nn(-c2ccc(C)cc2)cc1C(=O)c1cc2c(ccc3ccccc32)oc1=O
inactive: HCT-15 colon 99.3% | HT29 colon 92.4% | SNB-75 CNS 66.4% | SNB-19 CNS 92.6% | U251 CNS 104% | PC-3 prostate 87.9% | UACC-62 melanoma 78.3% | LOX IMVI melanoma 90.5% | SK-MEL-28 melanoma 96.7%

CCCCCCCCCCCCCCCCNC(=O)Nc1ccc(C)c(NC(=O)NCCCCCCCCCCCCCCCC)c1
inactive: HCT-15 colon 105% | HT29 colon 104% | SNB-75 CNS 97% | SNB-19 CNS 96.9% | U251 CNS 100% | PC-3 prostate 84.5% | UACC-62 melanoma 95.5% | LOX IMVI melanoma 109% | SK-MEL-28 melanoma 112%

CCN(CC)CCNc1ncnc2c1cnn2-c1ccc(Cl)cc1
active: HT29 colon 7.44% | UACC-62 melanoma -50.5% | SK-MEL-28 melanoma -40.4%
inactive: HCT-15 colon 34.8% | SNB-75 CNS 74.4% | SNB-19 CNS 91.2% | U251 CNS 75.5% | PC-3 prostate 82% | LOX IMVI melanoma 60%

COc1cc([C@@H]2c3cc4c(cc3[C@H](O)[C@H]3COC[C@@H]23)OCO4)cc(OC)c1OC
inactive: HCT-15 colon 59.1% | HT29 colon 79.1% | SNB-75 CNS 58% | SNB-19 CNS 76.9% | U251 CNS 77.4% | PC-3 prostate 63.8% | UACC-62 melanoma 42.7% | LOX IMVI melanoma 75.7% | SK-MEL-28 melanoma 69.4%

O=C(Oc1ccccc1)c1ccccc1Cl
inactive: HCT-15 colon 98% | HT29 colon 118% | SNB-75 CNS 89.6% | SNB-19 CNS 104% | U251 CNS 98.5% | PC-3 prostate 95% | UACC-62 melanoma 107% | LOX IMVI melanoma 107% | SK-MEL-28 melanoma 107%
